# PubChem BioAssay (NCATS)
# Results filed as inconclusive are left out. The source made the active and inactive calls. Calls come from the whole dose curve; as a rule, active = well fitted cell-killing curve with a large enough effect; inconclusive = small, poorly fitted or top-dose-only effect, or effect the other way; inactive = no such curve, though single readings can be large or run the other way.
# Experiment: Quantitative High-Throughput drug screen in 47 multiple myeloma cell lines against the NCATS MIPE library collection: OPM2_DSMZ cell viability assay (AID 1919872); note: nearly all actives have a fitted effect of over 30% in size
# Conditions: OPM2 myeloma viability, CellTiter-Glo ATP luminescence, 48 h; series mostly up to 45.8 µM
# How it was run: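 Approved and investigational drugs from MIPE 4.0 were added by pin tool to 500 cells per well. After 48 hours at 37C, ATP-based CellTiter-Glo luminescence indicated remaining viability.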
# Potency is the fitted concentration of half-maximal effect.
SMILES,Potency,viability (% of DMSO)
Cc1cc(O)c2c(c1)C(=O)c1cccc(O)c1C2=O,inactive,–
CCC(C(=O)O)C1CCC(C)C(C(C)C(O)C(C)C(=O)C(CC)C2OC3(C=CC(O)[C@@]4(CC[C@](C)(C5CC[C@@](O)(CC)C(C)O5)O4)O3)C(C)CC2C)O1 (some centres undefined),1.87 µM (active),–
CC(=O)[C@]1(O)Cc2c(O)c3c(c(O)c2[C@@H](O[C@H]2C[C@H](N)[C@@H](O)[C@H](C)O2)C1)C(=O)c1ccccc1C3=O,0.662 µM (active),–
COc1cc(C=CC(=O)CC(=O)C=Cc2ccc(O)c(OC)c2)ccc1O,21.5 µM (active),–
CN(CC(=O)N(Cc1ccc(C2CCCCC2)cc1)c1ccc(C(=O)O)c(O)c1)S(=O)(=O)c1c(F)c(F)c(F)c(F)c1F,23.5 µM (active),–
CC(C)(C)[C@H](NC(=O)c1ccc(N)c(Cl)c1)C(=O)N1CCC[C@@H]1C(=O)N[C@H](C#N)CC(=O)O,–,102% [at 3.51 µM] (inactive)
Cn1cnc(=N)c2[nH]cnc21,0.235 µM (active),–
COc1ccc2c(c1OC)C(=O)OC2[C@H]1c2c(cc3c(c2OC)OCO3)CCN1C (some centres undefined),0.0662 µM (active),–
C[C@@H]1CC[C@@]2(OC1)OC1CC3C4CC=C5CC(O)CCC5(C)C4CCC3(C)C1[C@@H]2C (some centres undefined),inactive,–
C#C[C@]1(O)CC[C@@H]2[C@@H]3CCC4=CC(=O)CC[C@@H]4[C@H]3CC[C@@]21CC,inactive,–
COc1ccc(S(=O)(=O)Nc2cccnc2Nc2ccc(O)cc2)cc1,0.118 µM (active),–
C=C(C)[C@@H]1CC[C@]2(C(=O)O)CC[C@]3(C)[C@H](CC[C@@H]4[C@@]5(C)CC[C@H](O)C(C)(C)[C@@H]5CC[C@]43C)[C@@H]12,inactive,–
CC(=O)OCC(=O)[C@@]1(O)CC[C@H]2[C@@H]3CCC4=CC(=O)CC[C@]4(C)[C@@H]3C(=O)C[C@@]21C,inactive,–
CC(=O)SCC(Cc1ccccc1)C(=O)NCC(=O)OCc1ccccc1 (centres undefined),5.9 µM (active),–
C[C@H](CCC(=O)O)[C@H]1CC[C@H]2[C@@H]3[C@H](O)C[C@@H]4C[C@H](O)CC[C@]4(C)[C@@H]3CC[C@]12C,inactive,–
c1cc(CN2CCCNCCNCCCNCC2)ccc1CN1CCCNCCNCCCNCC1,inactive,–
NC[C@H]1O[C@H](O[C@H]2[C@@H](O)[C@@H](O[C@H]3O[C@H](CO)[C@@H](O)[C@H](N)[C@@H]3O)[C@H](N)C[C@@H]2N)[C@H](N)C[C@H]1O,inactive,–
N#CNC(=NCCCCCCOc1ccc(Cl)cc1)Nc1ccncc1,0.0148 µM (active),–
C[C@H]1COc2c(N3CCN(C)CC3)c(F)cc3c(=O)c(C(=O)O)cn1c23,inactive,–
O=c1[nH]c(=O)n([C@H]2C[C@@H](O)[C@@H](CO)O2)cc1C=CBr,inactive,–
COC[C@H](NC(=O)c1cnc(C)s1)C(=O)N[C@@H](COC)C(=O)N[C@@H](Cc1ccccc1)C(=O)[C@@]1(C)CO1,0.235 µM (active),–
COC(=O)[C@H](CCCN=C(N)N)NS(=O)(=O)c1ccc(C)cc1,inactive,–
CCOC(=O)[C@H](CCc1ccccc1)N[C@@H](C)C(=O)N1[C@@H](C(=O)O)C[C@H]2CCC[C@@H]21,26.4 µM (active),–
O=C(CCCCCCC(=O)Nc1cccnc1)NO,8.33 µM (active),–
COc1cc([C@@H]2c3cc4c(cc3[C@H](O)[C@H]3COC(=O)[C@@H]23)OCO4)cc(OC)c1OC,0.148 µM (active),–
CC(C)NC[C@@H](C(=O)N1CCN(c2ncnc3c2[C@H](C)C[C@H]3O)CC1)c1ccc(Cl)cc1,18.7 µM (active),–
C[C@H](NCc1ccc(OCc2cccc(F)c2)cc1)C(N)=O,11.8 µM (active),–
O=C(c1ccc(F)cc1)N1CCC[C@H](c2nc(-c3ccc(F)cc3)no2)C1,inactive,–
COc1cccc2c1C(=O)c1c(O)c3c(c(O)c1C2=O)C[C@@](O)(C(=O)CO)C[C@@H]3O[C@H]1C[C@H](N)[C@H](OC2CCCCO2)[C@H](C)O1 (some centres undefined),16.6 µM (active),–
